Measured values as given in PubChem BioAssay AID463075 (University of Pittsburgh Molecular Library Screening Center, 2010).
Among all 220,000 compounds or so, about 150 (0.068%) were called active.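 Rule for the calls: active = activation, meaning protection from cell death, of at least 50% relative to plate controls; inactive = activation below 50%.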 For the sample, actives were picked, then their nearest neighbours and some compounds at random.

assay: rescue of FADD-deficient Jurkat cells from TNF-alpha death – single concentration, primary screen (AID 463075); conditions: Jurkat FADD-/- TNF necroptosis rescue, ATP luminescence, 24 h; at 10 µM; stronger effect = higher value; 0 = TNF only, 100 = no-TNF cells;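 note: necroptosis triggered by 40 ng/mL TNF-alpha added together with compound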

| SMILES | activation (protection from cell death) |
| --- | --- |
| COc1ccc(/C(=N\O)c2nccc3cc(OC)c(OC)cc23)cc1OC | 0.543% (inactive) |
| CC(C)c1nc(CNC(=O)CC2C(=O)NCCN2Cc2ccoc2)cs1 (configuration not stated) | -0.307% (inactive) |
| CCCCCCC12CCC(C(=O)O)(CC1)CC2 | -1.53% (inactive) |
| CC1CCc2c(nc3ncnn3c2Nc2ccc(OC(F)(F)F)cc2)C1 (configuration not stated) | -5.14% (inactive) |
| C=CCCN(Cc1ccccc1)S(=O)(=O)c1ccccc1Br | -2.9% (inactive) |
| C=CCOc1c(CNn2cn[nH]c2=S)cccc1OC | -0.439% (inactive) |
| Cc1nc2ccccc2nc(=O)c1NNc1ccc([N+](=O)[O-])cc1 | 3.59% (inactive) |
| CC(C)N(C(=O)Cn1cc(SCC(=O)N2CCCC2)c2ccccc21)C(C)C | 1.35% (inactive) |
| CCOC(=O)c1c(CC(C)C)csc1/N=C/C1=C(O)CCCC1=O | 2.28% (inactive) |
| COC(=O)c1ccc(Cc2ccccc2)o1 | 55.2% (active) |
| CCN(C(=O)COc1cccnc1[N+](=O)[O-])C1CCS(=O)(=O)C1 (configuration not stated) | 0.598% (inactive) |
| COc1ccc(CC(=O)NCc2nnc(SCC(=O)Nc3ncc(C)s3)n2C)cc1 | 1.73% (inactive) |
| O=C(CCCOc1ccc(Cl)cc1Cl)NNC(=O)C1CCC1 | 3.99% (inactive) |
| C/C(CC(C)C)=N\Oc1nc(C)cc(C)n1 | 1.02% (inactive) |
| CCOC(=O)C1=NN(c2ccc(Cl)cc2)/C(=C/C2=NCCc3cc(OC)c(OC)cc32)S1 | -2.32% (inactive) |
| O=C(CC1C(=O)NCCN1Cc1ccc(-c2ccccc2)cc1)NCc1ccncc1 (configuration not stated) | 0.134% (inactive) |
| N#CC1(NC(=O)COc2ccc3oc4ccccc4c3c2)CCCCC1 | 1.8% (inactive) |
| Cc1ccc(S(=O)(=O)/N=C(/NC(=S)Nc2c(C)n(C)n(-c3ccccc3)c2=O)c2ccccc2)cc1 | 0.616% (inactive) |
| Cc1nn(C)c(C)c1S(=O)(=O)N1CCC(CO)(Cc2ccc(Cl)cc2)CC1 | -0.682% (inactive) |
| CC(=O)Nc1ccn(Cc2c(F)cccc2Cl)n1 | 88% (active) |
| CCN(CC)CCNC(=O)c1ccc(NC(=O)c2c(F)cccc2Cl)cc1 | -0.132% (inactive) |
| Cc1cccc(C(=O)N2CCc3c([nH]c4ccccc34)C2CC(C)C)n1 (configuration not stated) | 1.18% (inactive) |
| CN(C)CCNC(=O)/C(=C/c1cccc([N+](=O)[O-])c1)NC(=O)c1ccccc1 | 2.51% (inactive) |
| Clc1ccc(-c2cc(C3CCNCC3)[nH]n2)c(Cl)c1 | 4.13% (inactive) |
| Cc1ccc(CC2S/C(=C(/C#N)C(=O)N3CCOCC3)N(c3ccccc3)C2=O)cc1 (configuration not stated) | -0.961% (inactive) |
| Cc1ccc(S(=O)(=O)N(C)C)cc1NC(=O)COC(=O)c1c(C)noc1C | 0.89% (inactive) |
| COc1ccc(-n2c(C)nc3c(cnn3-c3ccccc3)c2=O)cc1 | -4.93% (inactive) |
